Experimental findings from PubChem BioAssay are described below.

For the experiment, the target named is Torsin-1A (Homo sapiens) (UniProt O14656). The experiment can be described thus: torsin A mutant lysate binding on microarrays – cell lysate, small-molecule microarray, COS7 lysate, 635/667 nm fluorescence, primary screen (AID 1150).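 Note: score pools 667 nm emission and signal to noise measuring lysate protein binding.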 Particulars: COS7 hTOR1A mutant lysate, 635 nm fluorescence, higher = more signal.
Chain of Torsin-1A (Homo sapiens) (O14656 whole entry, looked up): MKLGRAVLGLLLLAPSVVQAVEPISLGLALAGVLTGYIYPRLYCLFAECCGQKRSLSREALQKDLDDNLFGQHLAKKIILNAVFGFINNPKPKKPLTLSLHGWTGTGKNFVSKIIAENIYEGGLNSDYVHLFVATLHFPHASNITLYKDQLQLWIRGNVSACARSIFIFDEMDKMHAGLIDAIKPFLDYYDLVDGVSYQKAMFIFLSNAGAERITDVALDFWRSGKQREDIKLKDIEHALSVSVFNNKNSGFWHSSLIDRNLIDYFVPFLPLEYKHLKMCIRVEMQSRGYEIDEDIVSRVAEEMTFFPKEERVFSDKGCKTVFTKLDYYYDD
Consider `CC(C)C(O)C1C=CC2C(=O)NC(=O)C2N1Nc1ccccn1` (stereo not given), for which the composite z-score was determined as 0.407.
For `C=CCC(OC(C)=O)[C@@H]1[C@@H](N(Cc2cccc3ccccc23)C(=O)c2ccc(-c3ccccc3)cc2)c2cc(OCCCO)ccc2N1C(=O)Cc1ccc2ccccc2c1` (stereo not given in full), the composite z-score is -0.337.
Molecule `COc1cc(CO)cc(I)c1O[C@H]1C=C(C(=O)NCCO)C[C@@H]2O[C@H]12` gave a composite z-score of 0.125.
The figure for `CC(C)[Si](C#CCCc1ccccc1)(O[C@H](c1ccccc1)c1cn(Cc2ccccc2)nn1)C(C)C` is 0.484; for `O=C1[C@H]2C=C(I)[C@H](C[C@@H]2c2ccccc2)[C@@]12CO2` it is -0.153.
The figure for `C=C(/C(=C/C[C@@H](OC(C)=O)c1cccc(OCCO)c1)c1cnc2ccccc2c1)C(C)C` is 1.29; for `COCCOC(=O)N1C(=O)[C@@]2(c3cc(C#CCC(C(=O)OC)C(=O)OC)ccc31)[C@H](C(=O)Nc1nc3ccccc3s1)[C@H]1C(=O)O[C@H](c3ccccc3)[C@H](c3ccccc3)N1[C@@H]2c1ccc(OCCO)cc1` it is 0.596.
The figure for `C=CCNC(=O)[C@H]1[C@@H]2C(=O)O[C@@H](c3ccccc3)[C@@H](c3ccccc3)N2[C@@H](c2ccc(OCCO)cc2)[C@]12C(=O)Nc1ccccc12` is 0.841.
`COC(=O)[C@@]1(Cc2ccc(F)cc2)[C@H]2c3cc(C(=O)N(C)C)n(CCc4ccc(O)c(O)c4)c3C[C@H]2CN1C(=O)c1ccccc1` came in with a composite z-score of 0.92.
`C=CC[C@@]12N=C(c3ccc(OCCCO)cc3)O[C@@H]1c1ccccc1N(CCC)C2=O` returned a composite z-score of 0.204.
`O=C(NC1CC1)[C@@H]1c2ccccc2C(=O)N(Cc2ccc(OC(F)(F)F)cc2)[C@H]1c1ccc(CO)cc1` displayed a composite z-score of 0.136.
`COC(=O)[C@@]1(Cc2ccc(OC)cc2)[C@H]2c3cc(C(=O)N4CCCC4)n(Cc4ccc(C(F)(F)F)nc4)c3C[C@H]2CN1C(=O)c1ccccc1` showed a composite z-score of 0.52.
As for `CCC(CC)C(O)C1C=CC2C(=O)N(c3ccccc3)C(=O)C2N1Nc1ccccc1F` (stereo not given), the composite z-score stood at 0.597.
As to `C=C(COC)C(=O)CC[C@@H](OC(C)=O)c1ccccc1OCCO`, the composite z-score was 1.05.
The molecule `[N-]=[N+]=Nc1ccccc1[C@@H]1OC(c2ccc(OCCCO)cc2)=N[C@]1(CCS(=O)(=O)c1ccccc1)C(=O)NCC(O)CO` (stereo not given in full) came in with a composite z-score of 1.61.
For `COCCCNC(=O)[C@@]1(Sc2ccc(C)cc2)CC(=O)N(Cc2ccccc2C(F)(F)F)[C@@H]1c1ccc(CO)cc1I`, the composite z-score was -0.642.
Consider `COc1ccc([Si](C)(C)[C@H]2[C@H](CC(=O)N3Cc4ccccc4C[C@H]3CO)O[C@@]3(C(=O)N(C)c4ccccc43)[C@@H]2C)cc1`, for which the composite z-score was determined as 1.91.
Regarding `CN1C(=O)C2C(C1=O)C1C=C(c3ccc(CO)cc3)C2C(C2CC2)N1C` (stereo not given), the composite z-score stood at 0.286.
Turning to `COCCCNC(=O)[C@@]1(CCS(=O)(=O)c2ccccc2)COC(c2ccc(OCCCO)cc2)=N1`, the composite z-score was found to be 1.49.
On to `COC(=O)[C@@]1(Cc2ccc(F)cc2)[C@H]2c3cc(C(=O)N4CCCC4)n(Cc4cc(F)cc5c4OCOC5)c3C[C@H]2CN1C(=O)c1ccccc1`, for which the composite z-score is -0.212.
Take `O=C1C[C@@](C(=O)NCc2ccccc2)(c2ccc([N+](=O)[O-])cc2)[C@@H](c2ccc(CO)cc2)N1C1CCCCC1`: the composite z-score was found to be 0.812.
The molecule `CCCCC(O)C1C=CC2C(=O)N(c3ccccc3)C(=O)C2N1Nc1ccc([N+](=O)[O-])cc1` (stereo not given) registered a composite z-score of 0.482.
In the case of `CC1CC/C=C\[C@H]2OC34C=CCN(C(C)(C)C)C(=O)[C@H]3N(CCCO)C(=O)[C@@H]4C2C(=O)O1` (stereo not given in full), the composite z-score was 2.01.
The same measure for `CCCCCC1=C2CNC(Cc3ccccc3)(C(=O)OC)C=C2C(C)C1=O` (stereo not given): 0.154; for `CCOC(=O)C1=C[C@@H](C(C)(C)C)N(S(=O)(=O)c2ccc(C)cc2)[C@H]1c1ccc(C#N)cc1`: 1.57.
The figure for `COc1ccc([Si](C)(C)[C@@H]2[C@@H](CC(=O)N(CCO)Cc3ccccc3)O[C@]3(C(=O)N(Cc4ccc(I)cc4)c4ccccc43)[C@H]2C)cc1` is 0.603.
The molecule `C=CCNC(=O)[C@H]1[C@@H]2C(=O)O[C@@H](c3ccccc3)[C@@H](c3ccccc3)N2[C@@H](c2ccccc2OCCO)[C@]12C(=O)N(C(=O)OCCOC)c1ccc(C#Cc3ccc(OC)cc3)cc12` registered a composite z-score of 0.51.
The figure for `CCOC(=O)C[C@H]1[C@H](OC(=O)c2cc3ccccc3oc2=O)[C@@H](NC(=O)CC(C)C)c2cc(OCCCO)ccc2N1C(=O)Cc1ccc(OC)cc1` is 0.304; for `O=C(NC1CC1)[C@@H]1c2ccccc2C(=O)N(CC23CC4CC(CC(C4)C2)C3)[C@H]1c1ccc(CO)cc1` it is 0.833; for `C=CCN1C(=O)[C@@]2(O[C@@H](CCn3cc([C@H](O)c4ccccc4)nn3)[C@H]([Si](C)(C)c3ccc(OC)cc3)[C@H]2C)c2cc(N3C(=O)c4cccc5cccc3c45)ccc21` it is -0.462.
